# The source made the active and inactive calls. No rule for the calls is given here.
# Biological target: Pantothenate synthetase (Mycobacterium tuberculosis (strain ATCC 25618 / H37Rv)) (UniProt P9WIL5)
# Assay: Recombinant Mtb pantothenate synthetase (PanC) inhibitors, coupled enzyme, confirmatory (AID 375);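 also: 0% = full reaction with vehicle and 100% = no enzyme background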
# Settings: coupled enzyme assay; at 10 µM, hits give high values
# Sequence of Pantothenate synthetase (Mycobacterium tuberculosis (strain ATCC 25618 / H37Rv)) (P9WIL5 whole entry, looked up): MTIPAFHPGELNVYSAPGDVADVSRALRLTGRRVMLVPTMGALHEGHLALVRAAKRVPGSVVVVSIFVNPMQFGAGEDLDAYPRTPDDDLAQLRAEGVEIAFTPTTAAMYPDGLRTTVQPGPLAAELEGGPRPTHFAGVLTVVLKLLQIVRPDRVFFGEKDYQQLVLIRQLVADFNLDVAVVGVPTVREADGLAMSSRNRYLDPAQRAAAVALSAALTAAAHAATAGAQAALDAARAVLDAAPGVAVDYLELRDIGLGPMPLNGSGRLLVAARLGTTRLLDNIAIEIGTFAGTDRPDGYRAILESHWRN
row,Compound,inhibition
1,COc1cc(-c2nc(-c3cccc(C(F)(F)F)c3)no2)cc(OC)c1OC,0% (inactive)
2,O=C(OCN1C(=O)c2ccccc2C1=O)c1ccc2c(=O)n3c(nc2c1)CCC3,0% (inactive)
3,O=C(CSCc1cccs1)N1CCCC1,3% (inactive)
4,COCCNC(=O)C1CCCN(c2ncccn2)C1 (stereo unspecified),0% (inactive)
5,CCOC(=O)N1CCC(NC(=O)CS(=O)(=O)Cc2nc(-c3ccccc3C)oc2C)CC1,3% (inactive)
6,CCc1nnc(SCc2cn3c(C)cc(C)nc3n2)n1N,0% (inactive)
7,CC(=O)OCC1OC(c2ccccc2)C(OC(C)=O)C(OC(C)=O)C1OC(C)=O (stereo unspecified),0% (inactive)
8,Cc1[nH]c(C(=O)N2CCCCC2)c(C)c1C(=O)NC1CCCCC1,4% (inactive)
9,COC(=O)c1sc(N)c(C(=O)OC)c1COC(=O)C1CC(=O)N(Cc2ccco2)C1 (stereo unspecified),3% (inactive)
10,CC(=O)c1cccc(NC(=O)c2ccc(NS(C)(=O)=O)cc2)c1,1% (inactive)
11,O=C(c1ccco1)N1CCN(C(=O)C2CC(c3ccc(F)cc3)=NO2)CC1 (stereo unspecified),0% (inactive)
12,COc1ccc(CNC(=O)c2cc3c(=O)n4ccccc4nc3n(Cc3ccco3)c2=N)cc1,0% (inactive)
13,CCn1c(C(=O)N2CCCC(C(=O)O)C2)cc2sccc21 (stereo unspecified),11% (inactive)
14,COc1ccc(CC(=O)NCc2nnc(SCC(=O)Nc3nccs3)n2-c2ccccc2)cc1,0% (inactive)
15,CC1CCc2nn(CC(=O)NCc3ccc4c(c3)OCO4)cc2C1 (stereo unspecified),1% (inactive)
16,CCOc1ccc(N2C(N)=NC(N)=NC2(C)C)cc1,0% (inactive)

# Source: PubChem BioAssay
